Data reported in the supplement of paper PMC10849652.
Of roughly 8,800 targets only a part is listed; those with a hit were picked by preference. About 0.5% of all pairs of compound and target were hits. Unmarked numbers belong to inactive results.

Experiments:
Assay in all cases: log2 fold change, soluble protein after heating vs DMSO (PISA); higher = thermal stabilisation; K562 lysate, 10 uM; active = over 0.2 and 3.5 SD of the protein, either way, in both replicates (recomputed)
[1] = compound: C=CC(=O)N1CCC[C@@H](n2nc(-c3ccc(Oc4ccccc4)cc3)c3c(N)ncnc32)C1 [ibrutinib]
How it was run: (§1)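 Quantification was by TMTpro 16plex LC-MS/MS with equalised channel sums, applied to the supernatant after 21,000xg for 90 min. Samples were crude K562 extract at 1 mg/mL protein in PBS pH 7.4 with 1 mM MgCl2, treated with 10 μM compound for 30 min, heated for 3 min across 48°C-58°C, pooled and brought to 0.5% NP-40 at 4°C. Values are log-two fold changes in thermal stability relative to solvent controls, from duplicates.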

[2] = compound: CC(=O)c1cnc2ccc(-c3cc(Cl)c(O)c(Cl)c3)nc2c1N[C@H]1CC[C@H](CN(C)C)CC1
How it was run: as §1

[3] = compound: CC(C)(C)Cn1c(N)nc2ccc(-c3[nH]c(C(C)(C)C)nc3-c3ccc(F)cc3)nc21 [ralimetinib]
How it was run: as §1

[4] = compound: CC(C)(O)CC(=O)NCCn1ccc2ncnc(Nc3ccc(Oc4cccc(C(F)(F)F)c4)c(Cl)c3)c21
How it was run: as §1

[5] = compound: CC(C)C1=C2N=C(C=C(N2N=C1)NCC3=CC=CC=C3)NCCCCCCN
How it was run: as §1

[6] = compound: CC1=C(C(CC(=O)N1)C2=CC=C(C=C2)C(F)(F)F)C(=O)NC3=C(C=C4C(=C3)C=NN4)F
How it was run: as §1

[7] = compound: CC1=C(C2=C(C=C1)C(=O)C3=CC=CC=C3N2CCCN)C
How it was run: as §1

[8] = compound: CC1=C(C=C(C=C1)NC(=O)C2=CC(=CC=C2)C(C)(C)C#N)NC3=CC4=C(C=C3)N=CN(C4=O)C
How it was run: as §1

[9] = compound: CC1=C(C=C(C=C1)NC(=O)C2=CC(=CC=C2)N(C)C)NC(=O)C3=CC=C(C=C3)O
How it was run: as §1

[10] = compound: CC1=CC=C(C=C1)SC2=C3C=C(SC3=CN=C2)C(=O)N
How it was run: as §1

[11] = compound: CCCS(=O)(=O)Nc1ccc(F)c(C(=O)c2c[nH]c3ncc(-c4ccc(Cl)cc4)cc23)c1F [vemurafenib]
How it was run: as §1

[12] = compound: CCCS(=O)(=O)Nc1ccc(F)c(C(=O)c2c[nH]c3ncc(Cl)cc23)c1F
How it was run: as §1

[13] = compound: CCN(CCCOc1ccc2c(Nc3cc(CC(=O)Nc4cccc(F)c4)[nH]n3)ncnc2c1)CCOP(=O)(O)O [barasertib]
How it was run: as §1

[14] = compound: CC[C@@H]1C(=O)N(C)c2cnc(Nc3ccc(C(=O)NC4CCN(C)CC4)cc3OC)nc2N1C1CCCC1
How it was run: as §1

[15] = compound: CC[C@@H]1C(=O)N(C)c2cnc(Nc3ccc(C(=O)N[C@H]4CC[C@H](N5CCN(CC6CC6)CC5)CC4)cc3OC)nc2N1C(C)C [volasertib]
How it was run: as §1

[16] = compound: CCn1c(C(=O)N(C2CC2)C2CC2)cc2c3c(ncn3C)c(Nc3cc(C)n(C)n3)nc21
How it was run: as §1

[17] = compound: CCn1cc(-c2ccnc3[nH]c(-c4cccc(CN(C)C)c4)cc23)c(-c2ccc(NC(=O)N(C)C)cc2)n1
How it was run: as §1

[18] = compound: CN1CCC(CNc2ccc3ncc(-c4cccc(OC(F)(F)F)c4)n3n2)CC1
How it was run: as §1

[19] = compound: CN1CCN(CCOc2cc(OC3CCOCC3)c3c(Nc4c(Cl)ccc5c4OCO5)ncnc3c2)CC1 [saracatinib]
How it was run: as §1

[20] = compound: CN1CCN(c2nc(C3=C(c4c[nH]c5ccccc45)C(=O)NC3=O)c3ccccc3n2)CC1 [sotrastaurin]
How it was run: as §1

UniProt Q9BZV1, sequence (Q9BZV1 whole entry, looked up): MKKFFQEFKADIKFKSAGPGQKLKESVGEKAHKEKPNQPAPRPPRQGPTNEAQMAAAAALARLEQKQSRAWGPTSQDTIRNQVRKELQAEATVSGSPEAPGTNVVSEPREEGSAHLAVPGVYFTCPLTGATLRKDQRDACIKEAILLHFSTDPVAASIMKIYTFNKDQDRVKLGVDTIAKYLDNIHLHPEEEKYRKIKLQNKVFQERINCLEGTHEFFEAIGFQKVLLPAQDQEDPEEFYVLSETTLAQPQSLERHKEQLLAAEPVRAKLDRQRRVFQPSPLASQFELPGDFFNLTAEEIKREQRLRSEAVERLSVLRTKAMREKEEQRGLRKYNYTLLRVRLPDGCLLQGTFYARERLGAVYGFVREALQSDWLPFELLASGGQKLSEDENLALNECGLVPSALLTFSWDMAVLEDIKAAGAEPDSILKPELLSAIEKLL
UniProt Q9Y5L0, sequence (Q9Y5L0 whole entry, looked up): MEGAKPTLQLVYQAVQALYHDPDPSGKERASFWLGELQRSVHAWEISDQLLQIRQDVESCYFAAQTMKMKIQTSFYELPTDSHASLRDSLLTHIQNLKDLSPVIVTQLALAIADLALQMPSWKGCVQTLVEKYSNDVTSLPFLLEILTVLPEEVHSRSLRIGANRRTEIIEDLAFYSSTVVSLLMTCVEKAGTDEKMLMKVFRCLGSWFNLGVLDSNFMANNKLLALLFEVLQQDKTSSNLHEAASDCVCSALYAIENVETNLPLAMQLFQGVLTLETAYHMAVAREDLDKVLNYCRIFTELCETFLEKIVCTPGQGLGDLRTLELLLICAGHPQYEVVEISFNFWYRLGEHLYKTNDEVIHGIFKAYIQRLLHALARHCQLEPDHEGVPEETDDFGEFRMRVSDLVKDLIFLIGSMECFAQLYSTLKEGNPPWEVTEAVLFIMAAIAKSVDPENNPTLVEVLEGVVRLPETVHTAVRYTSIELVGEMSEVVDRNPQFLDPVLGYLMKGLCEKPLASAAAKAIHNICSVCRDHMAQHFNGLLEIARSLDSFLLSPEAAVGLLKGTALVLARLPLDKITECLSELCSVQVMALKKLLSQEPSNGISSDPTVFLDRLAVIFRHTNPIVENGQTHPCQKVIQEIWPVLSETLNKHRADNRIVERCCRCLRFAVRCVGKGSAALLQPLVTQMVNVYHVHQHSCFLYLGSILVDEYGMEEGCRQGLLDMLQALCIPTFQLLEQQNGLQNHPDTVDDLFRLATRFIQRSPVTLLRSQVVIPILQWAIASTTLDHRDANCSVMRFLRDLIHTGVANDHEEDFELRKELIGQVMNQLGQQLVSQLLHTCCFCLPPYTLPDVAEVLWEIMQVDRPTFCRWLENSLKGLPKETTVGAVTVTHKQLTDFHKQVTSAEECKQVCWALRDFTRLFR
UniProt Q6NXR4, sequence (Q6NXR4 whole entry, looked up): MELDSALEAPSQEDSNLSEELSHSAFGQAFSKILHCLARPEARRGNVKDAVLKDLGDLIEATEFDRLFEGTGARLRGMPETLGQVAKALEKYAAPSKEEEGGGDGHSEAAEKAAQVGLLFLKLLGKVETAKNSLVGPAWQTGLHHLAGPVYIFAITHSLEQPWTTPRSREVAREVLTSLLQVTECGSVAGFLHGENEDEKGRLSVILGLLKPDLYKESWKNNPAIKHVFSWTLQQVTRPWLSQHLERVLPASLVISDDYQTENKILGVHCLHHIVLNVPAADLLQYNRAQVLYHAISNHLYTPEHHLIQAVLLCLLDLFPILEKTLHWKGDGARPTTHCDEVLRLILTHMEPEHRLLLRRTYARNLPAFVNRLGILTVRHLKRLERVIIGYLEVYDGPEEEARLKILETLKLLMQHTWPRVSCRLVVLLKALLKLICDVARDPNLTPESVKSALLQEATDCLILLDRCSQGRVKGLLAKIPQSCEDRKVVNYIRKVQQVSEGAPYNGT
UniProt O95071, sequence (O95071 whole entry, looked up): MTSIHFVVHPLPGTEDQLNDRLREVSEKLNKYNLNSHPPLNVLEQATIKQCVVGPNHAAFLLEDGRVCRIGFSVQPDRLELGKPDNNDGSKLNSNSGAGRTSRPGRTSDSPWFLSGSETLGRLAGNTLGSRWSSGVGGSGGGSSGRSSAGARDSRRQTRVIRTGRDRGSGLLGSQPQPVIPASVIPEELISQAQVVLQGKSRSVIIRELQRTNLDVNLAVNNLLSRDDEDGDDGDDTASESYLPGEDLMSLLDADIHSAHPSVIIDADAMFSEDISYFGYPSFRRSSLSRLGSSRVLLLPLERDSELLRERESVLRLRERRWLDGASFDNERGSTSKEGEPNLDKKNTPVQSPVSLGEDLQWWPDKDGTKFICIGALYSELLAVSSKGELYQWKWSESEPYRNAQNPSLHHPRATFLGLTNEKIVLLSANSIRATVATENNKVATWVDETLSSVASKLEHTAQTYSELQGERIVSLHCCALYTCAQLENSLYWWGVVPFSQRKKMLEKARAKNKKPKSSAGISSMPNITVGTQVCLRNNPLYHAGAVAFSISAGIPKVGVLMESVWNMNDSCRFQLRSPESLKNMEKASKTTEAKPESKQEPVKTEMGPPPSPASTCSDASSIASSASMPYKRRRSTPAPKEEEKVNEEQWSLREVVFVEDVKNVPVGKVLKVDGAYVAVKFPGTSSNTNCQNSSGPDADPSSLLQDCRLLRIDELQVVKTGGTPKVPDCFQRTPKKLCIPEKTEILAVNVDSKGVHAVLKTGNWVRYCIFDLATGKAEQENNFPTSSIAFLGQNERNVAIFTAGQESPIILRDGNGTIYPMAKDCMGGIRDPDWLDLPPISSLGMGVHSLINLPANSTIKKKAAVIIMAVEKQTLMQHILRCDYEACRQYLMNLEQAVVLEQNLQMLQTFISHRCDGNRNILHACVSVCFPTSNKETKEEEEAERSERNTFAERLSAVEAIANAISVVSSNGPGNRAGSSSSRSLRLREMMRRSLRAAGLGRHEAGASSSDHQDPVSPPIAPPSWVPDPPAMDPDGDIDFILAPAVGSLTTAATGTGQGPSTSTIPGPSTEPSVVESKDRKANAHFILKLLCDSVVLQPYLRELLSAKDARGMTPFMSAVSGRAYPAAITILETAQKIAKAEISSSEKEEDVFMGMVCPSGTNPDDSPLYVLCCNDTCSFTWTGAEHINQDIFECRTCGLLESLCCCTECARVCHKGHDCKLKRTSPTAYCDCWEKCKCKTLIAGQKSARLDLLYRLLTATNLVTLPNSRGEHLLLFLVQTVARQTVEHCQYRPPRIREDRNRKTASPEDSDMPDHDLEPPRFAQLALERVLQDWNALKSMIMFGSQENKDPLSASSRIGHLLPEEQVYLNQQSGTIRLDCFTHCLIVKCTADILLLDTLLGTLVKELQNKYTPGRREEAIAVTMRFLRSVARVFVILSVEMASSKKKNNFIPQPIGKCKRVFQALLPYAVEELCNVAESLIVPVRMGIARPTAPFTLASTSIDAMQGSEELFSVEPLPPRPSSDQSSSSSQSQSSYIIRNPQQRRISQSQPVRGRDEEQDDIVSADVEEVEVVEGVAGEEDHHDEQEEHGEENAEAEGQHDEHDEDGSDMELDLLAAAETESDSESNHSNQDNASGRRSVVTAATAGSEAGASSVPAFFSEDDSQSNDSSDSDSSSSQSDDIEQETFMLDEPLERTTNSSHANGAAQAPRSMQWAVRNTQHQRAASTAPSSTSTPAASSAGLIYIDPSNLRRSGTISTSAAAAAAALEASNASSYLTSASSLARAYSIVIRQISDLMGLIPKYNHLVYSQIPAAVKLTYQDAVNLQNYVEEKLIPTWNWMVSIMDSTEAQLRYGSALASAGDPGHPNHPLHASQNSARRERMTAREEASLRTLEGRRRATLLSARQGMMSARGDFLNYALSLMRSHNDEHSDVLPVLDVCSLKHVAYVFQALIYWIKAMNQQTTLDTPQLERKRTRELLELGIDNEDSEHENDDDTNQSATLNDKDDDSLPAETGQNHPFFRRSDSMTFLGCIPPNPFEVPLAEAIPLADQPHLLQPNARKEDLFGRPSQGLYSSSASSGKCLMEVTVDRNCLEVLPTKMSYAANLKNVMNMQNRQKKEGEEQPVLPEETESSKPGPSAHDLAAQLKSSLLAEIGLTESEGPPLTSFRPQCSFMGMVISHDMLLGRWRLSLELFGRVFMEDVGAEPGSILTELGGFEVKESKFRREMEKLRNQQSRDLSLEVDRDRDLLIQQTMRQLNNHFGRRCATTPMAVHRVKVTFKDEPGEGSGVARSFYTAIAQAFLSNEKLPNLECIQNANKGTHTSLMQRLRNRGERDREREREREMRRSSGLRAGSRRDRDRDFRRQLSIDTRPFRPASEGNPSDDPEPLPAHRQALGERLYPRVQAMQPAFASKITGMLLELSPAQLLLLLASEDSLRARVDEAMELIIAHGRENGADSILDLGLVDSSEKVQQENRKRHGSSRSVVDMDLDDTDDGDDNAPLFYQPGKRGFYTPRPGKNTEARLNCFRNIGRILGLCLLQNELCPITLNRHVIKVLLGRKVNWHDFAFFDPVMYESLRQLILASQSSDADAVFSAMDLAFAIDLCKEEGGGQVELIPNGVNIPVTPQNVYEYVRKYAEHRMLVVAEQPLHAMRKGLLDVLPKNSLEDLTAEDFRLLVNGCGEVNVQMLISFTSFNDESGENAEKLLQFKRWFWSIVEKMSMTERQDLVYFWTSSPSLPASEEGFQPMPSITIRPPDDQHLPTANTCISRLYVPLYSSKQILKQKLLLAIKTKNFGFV
UniProt P51668, sequence (P51668 whole entry, looked up): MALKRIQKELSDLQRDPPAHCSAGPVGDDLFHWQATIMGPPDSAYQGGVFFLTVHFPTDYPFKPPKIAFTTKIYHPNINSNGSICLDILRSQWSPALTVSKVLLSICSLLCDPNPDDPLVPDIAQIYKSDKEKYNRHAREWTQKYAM
UniProt Q9BUB7, sequence (Q9BUB7 whole entry, looked up): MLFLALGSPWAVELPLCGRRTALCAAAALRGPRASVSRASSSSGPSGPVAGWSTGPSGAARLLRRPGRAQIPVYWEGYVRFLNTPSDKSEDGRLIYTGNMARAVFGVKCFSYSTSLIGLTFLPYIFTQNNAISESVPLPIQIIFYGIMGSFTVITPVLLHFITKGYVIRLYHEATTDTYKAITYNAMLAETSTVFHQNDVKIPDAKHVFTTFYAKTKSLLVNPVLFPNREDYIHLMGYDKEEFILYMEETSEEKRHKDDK

| Target | log2 fold change [1] | log2 fold change [2] | log2 fold change [3] | log2 fold change [4] | log2 fold change [5] | log2 fold change [6] | log2 fold change [7] | log2 fold change [8] | log2 fold change [9] | log2 fold change [10] | log2 fold change [11] | log2 fold change [12] | log2 fold change [13] | log2 fold change [14] | log2 fold change [15] | log2 fold change [16] | log2 fold change [17] | log2 fold change [18] | log2 fold change [19] | log2 fold change [20] |
| --- | --- | --- | --- | --- | --- | --- | --- | --- | --- | --- | --- | --- | --- | --- | --- | --- | --- | --- | --- | --- |
| TTI2 (UniProt Q6NXR4) | 0.012 | 0.016 | 0.019 | -0.062 | -0.004 | -0.009 | 0.018 | -0.009 | -0.015 | -0.017 | -0.009 | 0 | 0.005 | -0.022 | -0.048 | -0.004 | 0 | 0.035 | 0.037 | 0.031 |
| TBC1D8B (UniProt Q0IIM8) | 0.044 | -0.039 | -0.049 | -0.017 | 0.031 | -0.072 | 0.006 | 0.016 | -0.056 | -0.051 | -0.007 | -0.025 | 0.108 | 0.096 | 0.072 | -0.024 | -0.308 (active) | 0.192 | -0.047 | -0.042 |
| UBE2D1 (UniProt P51668) | -0.033 | 0.017 | -0.009 | 0.073 | 0.01 | -0.03 | -0.007 | -0.002 | 0.043 | -0.007 | -0.013 | 0.022 | 0.014 | 0.012 | -0.046 | 0.089 | 0.007 | -0.025 | 0.043 | -0.021 |
| TRNAU1AP (UniProt Q9NX07) | -0.013 | -0.212 | 0.07 | -0.045 | 0.039 | -0.008 | 0.02 | -0.035 | 0.034 | 0.021 | -0.335 (active) | 0.007 | 0.059 | 0.062 | -0.041 | 0.04 | -0.264 | 0.031 | 0.027 | -0.027 |
| TUBB (UniProt P07437) | -0.013 | 0.011 | 0.038 | -0.009 | 0.037 | 0.049 | 0.003 | 0.007 | 0.014 | 0.009 | 0.018 | 0.003 | -0.051 | -0.02 | -0.063 | -0.017 | -0.041 | 0.004 | 0.029 | 0.017 |
| TMPO (UniProt P42167) | -0.003 | 0.009 | 0.018 | -0.001 | -0.044 | 0.006 | 0.005 | -0.043 | -0.006 | -0.064 | 0.063 | 0.008 | 0.003 | -0.01 | 0.013 | 0.022 | 0.033 | -0.033 | 0.014 | -0.014 |
| TNPO3 (UniProt Q9Y5L0) | -0.008 | 0.015 | 0.003 | -0.023 | -0.033 | -0.006 | 0 | -0.015 | 0.003 | 0.008 | 0.024 | 0.003 | 0.019 | 0.009 | -0.008 | 0.008 | 0.005 | 0.023 | -0.001 | -0.004 |
| UBP1 (UniProt Q9NZI7) | -0.006 | 0.056 | 0.024 | -0.004 | 0.048 | -0.028 | 0.047 | 0.03 | -0.037 | 0.004 | -0.014 | 0.117 | 0.008 | 0.01 | -0.017 | 0.007 | 0.228 (active) | -0.24 | -0.008 | -0.063 |
| UBR5 (UniProt O95071) | -0.001 | -0.005 | 0.01 | -0.028 | -0.005 | 0.004 | -0.011 | 0.013 | 0.016 | 0.018 | 0.004 | 0.035 | 0.045 | 0.006 | -0.031 | 0.01 | -0.029 | 0.003 | 0.019 | -0.005 |
| THEMIS2 (UniProt Q5TEJ8) | 0.029 | -0.038 | 0.059 | -0.037 | -0.009 | 0.029 | -0.051 | -0.023 | -0.042 | 0.126 | -0.004 | 0.11 | -0.052 | 0.016 | 0.132 | 0.015 | -0.019 | 0.004 | 0.01 | -0.016 |
| TMEM87A (UniProt Q8NBN3) | -0.002 | 0.019 | -0.031 | -0.035 | -0.075 | -0.017 | -0.02 | 0.016 | 0.004 | -0.02 | 0.032 | -0.007 | -0.025 | 0.008 | -0.006 | -0.026 | -0.114 | 0.332 (active) | -0.001 | 0.017 |
| TUBA1B (UniProt P68363) | -0.012 | 0.008 | 0.025 | 0.003 | 0.021 | -0.011 | -0.003 | 0.018 | 0.022 | 0.005 | 0.009 | 0 | 0.013 | -0.02 | -0.046 | 0.013 | -0.008 | -0.011 | 0.003 | 0.017 |
| TFIP11 (UniProt Q9UBB9) | 0.059 | 0.001 | 0.023 | 0.008 | -0.022 | 0 | -0.034 | 0.016 | 0.031 | -0.003 | 0.017 | 0.025 | -0.09 | -0.018 | -0.059 | 0.048 | -0.027 | -0.037 | 0.018 | 0.027 |
| UBXN6 (UniProt Q9BZV1) | 0.046 | 0.174 | 0.037 | -0.012 | 0.019 | 0.121 | -0.059 | -0.038 | 0.031 | 0.041 | 0.046 | -0.192 | -0.007 | -0.025 | -0.075 | -0.001 | 0.008 | -0.015 | -0.03 | 0.025 |
| TRIM65 (UniProt Q6PJ69) | 0.053 | 0.073 | 0.046 | -0.035 | 0.005 | 0.047 | 0.006 | 0.006 | 0.003 | -0.063 | 0.025 | 0.085 | 0.013 | 0.026 | -0.076 | 0 | -0.056 | 0.008 | -0.022 | 0.022 |
| TMEM70 (UniProt Q9BUB7) | 0.001 | -0.026 | 0.012 | -0.063 | -0.002 | -0.01 | 0.01 | 0.103 | 0.058 | 0.003 | -0.016 | 0.029 | 0.063 | -0.072 | -0.004 | -0.027 | -0.378 (active) | 0.027 | 0.023 | 0.122 |
